# Screening results as filed in PubChem.
# HCMV antiviral = qHTS Assay for inhibitors of the human cytomegalovirus (HCMV). HFF cells, HCMV-luciferase reporter, 72 h; stronger effect = lower value. activity change, negative = inhibition, % at 57.5 µM. 410,000 tested, 4.5% active; in the data active = activity change below about -60%; inconclusive = no clear call, values can overlap the other calls; inactive = above about -39%
#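 Inhibition of viral replication was scored as loss of reporter luminescence in HFFs infected with HCMV-luciferase (MOI 1 PFU/cell) for 72 h; compounds tested at 2 doses, normalized to buffer and Salinomycin controls.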
# Pf growth 96h = Primary qHTS for delayed death inhibitors of the malarial parasite plastid, 96 hour incubation. P. falciparum luciferase reporter growth, 96 h. Potency, µM (titrated, usually from 28.7 µM), most hits filed as inhibitors. 320,000 tested, 6.9% active. AID 504834, 2011
#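 Cell-based qHTS: luciferase-tagged P. falciparum in erythrocytes (2% hematocrit, 0.05% parasitemia final) incubated with compounds for 96 hours, 37 C, 5% CO2; luciferase detection reagent then added and luminescence measured.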
# HCV inh = qHTS Assay for Inhibitors of Hepatitis C Virus (HCV). Huh7.5.1 HCVcc-Cre infection, luciferase reporter, 44 h. Potency, µM (titrated, usually from 41.8 µM), hits mostly inhibitors. 340,000 tested, 3.4% active
#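 Reporter virus HCVcc-Cre (~0.5 moi) infects cells exposed to compound; seeding density 1,000 cells/well with 4 h settling beforehand. Luminescence, 15 sec read, taken 44 h post-infection following a 15 min RT substrate incubation.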
# Pf growth 48h = Primary qHTS for delayed death inhibitors of the malarial parasite plastid, 48 hour incubation; P. falciparum luciferase growth in erythrocytes, 48 h; Potency, µM (doses to about 28.7 µM), actives largely listed as inhibitors; 310,000 tested, 5.9% active; AID 504832, 2011
#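 In quantitative HTS format, infected erythrocytes bearing luciferase-reporter parasites were treated for a single generation at 37 C. Luminescence after adding detection reagent served as the growth measure.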
# SARS PLpro yeast = qHTS of Yeast-based Assay for SARS-CoV PLP. S. cerevisiae expressing SARS-CoV PLpro, growth rescue. Potency, µM (top dose mostly 32.9 µM), most hits filed as activators. 330,000 tested, 0.19% active. AID 485353, 2010; calls by dose curve; also: nearly all actives have a fitted effect of over 55% in size
# Sm TGR block = qHTS Assay for the Inhibitors of Schistosoma Mansoni Peroxiredoxins; Schistosoma mansoni thioredoxin glutathione reductase (TGR), Q962Y6; purified TGR, DTNB reduction, TNB absorbance 405 nm; Potency, µM (series often up to 114 µM), hits mostly inhibitors; 360,000 tested, 3% active; AID 485364, 2010; also: nearly all actives have a fitted effect of over 60% in size
#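 First, TGR (20 nM dispensed) and NADPH were mixed with compound. Second, a 15 min room-temperature incubation followed. Third, further NADPH and then DTNB were added to start the reaction. Finally, TNB absorbance was monitored kinetically.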
# Numbers stand for hits; i = inactive; ? = inconclusive; nt = not tested or not shown; [ ] = remark or other dose. The list is not random: actives were taken first. Their share in the collection is about 15%. Unless noted, calls follow the shape of the dose curve; as a rule, active = well fitted curve in the direction sought with a large enough effect; inconclusive = small, poorly fitted or top-dose-only effect, or another doubt; inactive = no such curve, though single readings can be large; an effect the other way counts as inactive or inconclusive.
SMILES,HCMV antiviral,Pf growth 96h,HCV inh,Pf growth 48h,SARS PLpro yeast,Sm TGR block
COc1ccc(NC(=O)c2nc(S(=O)(=O)Cc3cccc(C)c3)ncc2Cl)c(OC)c1,-79,i,?,i,i,i
CCCCn1c(N)c(N(CCC(C)C)C(=O)COC(=O)c2ccc([N+](=O)[O-])s2)c(=O)[nH]c1=O,-95.0,nt,?,nt,i,nt
CCC(=O)Nc1ccc(N2CCOCC2)c(S(=O)(=O)Nc2ccc(OC)cc2)c1,i,i,i,i,i,i
COC(=O)C(CCSC)NC(=O)C1CCN(c2ncnc3c2nc2n3CCCCC2)CC1 (stereo unspecified),-100,nt,nt,nt,nt,i
CN(C)S(=O)(=O)c1ccc(Cl)c(C(=O)Nc2cccc3ncccc23)c1,i,i,i,i,i,i
CC(=O)N1c2ccc(S(=O)(=O)NCC3CCC(C(=O)Nc4cc(C)ccn4)CC3)cc2CC1C (stereo unspecified),-91,?,?,?,i,i
COc1cc(OC)c(CN2CCN(c3ccc(F)cc3)CC2)cc1Br,i,i,i,nt,i,i[11.4 µM]
Cc1c(Nc2cc(N3CCOCC3)c3nonc3c2[N+](=O)[O-])c(=O)n(-c2ccccc2)n1C,nt,?,nt,i,i,17.8µM
CCc1nc(N)c(C#N)c(-c2ccco2)c1C,i,i,i,i,i,i
CC(C(=O)Nc1ccc([N+](=O)[O-])cc1Cl)N1CCN(S(=O)(=O)c2cccs2)CC1 (stereo unspecified),?,?,?,12µM,i,i
COC(=O)c1ccccc1NC(=O)CSc1nc2ccccc2nc1Cc1ccc(F)cc1,i,nt,nt,nt,nt,i
N#Cc1ccccc1NC(=O)COc1ccc2c(c1)OCO2,i,8.3µM,i,i,i,i
COc1ccc(S(=O)(=O)c2c(SC)nn(Cc3ccccc3C)c2NC(C)=O)cc1,i,nt,nt,nt,nt,i
CC(C)N1CCN(Cc2c[nH]c3ccccc23)CC1CCO (stereo unspecified),i,i,i,i,nt,i
Cc1cc(C)c2[nH]c(=O)c(C(c3nnnn3CC3CCCO3)N3CCCC(C)C3)cc2c1 (stereo unspecified),i,nt,i,15µM,i,13µM
Cc1ccsc1C(=O)Nc1ccc(S(=O)(=O)N2CCOCC2)cc1,i,i,i,i,i,i
Clc1ccc2ncc(-c3nnnn3-c3ccccc3)c(-c3ccccc3)c2c1,i,?,2.8µM,?,i,i
COc1ccc(N2CCN(c3ncnc4scc(-c5ccccc5)c34)CC2)cc1,i,?,?,9.3µM,i,i
CC1Cc2ccccc2N1C(=O)CNc1ccccc1N1CCCCC1 (stereo unspecified),?,13µM,i,?,i,i
O=C(CSc1n[nH]c(-c2cc(Cl)ccc2Cl)n1)NCCN1C(=O)CSC1=O,?,i,i,i,i,i
Cc1ncc(CN2CCN(C(C)C)C(CCO)C2)s1 (stereo unspecified),i,i,i,i,i,i
COc1cc(/C=C(/C#N)C(=O)NCCCc2ccccc2)ccc1OCC(=O)O,i,?,i,i,i,i
O=C1CC(=C2c3ccccc3-c3ccccc32)C(=O)N1CCN1CCN(c2cccc(Cl)c2)CC1,i,nt,i,nt,nt,nt
CCN(CC)CCNC(=O)c1ccc2c(=O)n3nc(Nc4ccccc4OC)sc3nc2c1,-101,nt,nt,nt,nt,i
C=CCOc1nc(-c2ccncc2)nc2ccccc12,i,i,5.01µM,7.38µM,i,i
SMILES,HCMV antiviral,Pf growth 96h,HCV inh,Pf growth 48h,SARS PLpro yeast,Sm TGR block
CC(=O)Nc1ccc(S(=O)(=O)NCCC(=O)NNC(=O)c2ccccc2O)cc1,i,i,i,i,i,i
CC1(C(=O)Nc2ccc3[nH]ncc3c2)CCN1C(=O)CCc1ccccc1 (stereo unspecified),i,nt,nt,nt,nt,nt
CCCCN(CCCNC(=O)C1CCN(C(=O)c2cc3sccc3n2C)CC1)Cc1ccccc1,?,i,?,5.22µM,i,i
O=C(NCCc1ccccc1Cl)C1CC(=O)N(C2CCCCC2)C1 (stereo unspecified),i,i,i,i,i,i
COc1ccccc1CNC(=O)CS(=O)(=O)Cc1nc(-c2ccccc2C)oc1C,i,nt,nt,nt,nt,i
CS/C(=C\[N+](=O)[O-])Nc1ccc(Cl)cc1,i,?,i,nt,i,0.1µM
COCCNC(=O)c1cn(C)c(=O)c2cc(OC)c(OC)cc12,i,8.3µM,i,i,i,i
Cc1cc(C)c(C#N)c(SCCN2CCCCC2)n1,-96,i,i,i,i,i
N#Cc1ccc2c(c1)C[C@]1(CCCCN3C(=O)c4ccccc4C3=O)Oc3cc(-c4ccccc4)oc(=O)c3[C@H]2O1,nt,?,nt,?,i[6.58 µM],i[22.9 µM]
N#C/C(=C\c1ccc(F)c(Cl)c1)S(=O)(=O)c1ccccn1,i,i,i,i,i,i
CSc1nnc(C)c(=O)n1COC(=O)c1ccc(S(=O)(=O)N(C)C)cc1,i,?,i,i,i,i
CCOC(=O)c1cccc(NC(=O)CCC(=O)N2CC(C)Oc3ccc(C)cc32)c1 (stereo unspecified),i,nt,nt,nt,nt,i
Cc1ccc(NC(=S)Nc2cc(-c3ccccc3)[nH]n2)cc1Cl,-72,i,i,?,i,i
COc1ccc(C2=CC(=O)OC3(CCCCC3)O2)cc1,i,?,i,4.1µM,i,i
CC(=O)Nc1ccc(S(=O)(=O)Oc2cccc(/C=N/N=C3/NC(=O)C(CC(=O)O)S3)c2)cc1 (stereo unspecified),i,i,i,i,i,i
Cc1c(NC(=O)OCCNC(=O)COc2c(Cl)cccc2Cl)sc(=S)n1C,i,9.3µM,i,?,i,i
COc1ccc(NC(=O)CCSc2nc(-c3ccco3)cc(C(F)(F)F)n2)cc1OC,i,nt,nt,nt,nt,i
O=C(NCCc1c[nH]c2ccccc12)C(=O)NCC1OCCCN1S(=O)(=O)c1cc(F)ccc1F (stereo unspecified),?,3.29µM,i,13.1µM,i,i
COc1ccc(CNC(=O)C(=O)NCC2CCCO2)cc1 (stereo unspecified),i,i,i,i,i,i
O=C(Nc1cccnc1)c1ccc(Cl)c(S(=O)(=O)N2CCCC2)c1,?,i,?,?,i,i
Cc1ccc(C(=O)c2oc3ccccc3c2NC(=O)c2cc(-c3cc(C)ccc3O)n[nH]2)cc1,-63,0.33µM,i,0.33µM,i,i
CCOC(=O)NNc1ccc2nonc2c1[N+](=O)[O-],nt,?,?,?,i,16µM
O=c1oc2c(CN3CCN(CCO)CC3)c(O)ccc2cc1-c1ccccc1,i,nt,nt,nt,nt,i
COC(=O)C1=C(C)N(Cc2cccc(C(F)(F)F)c2)C(=NCc2ccc3c(c2)OCO3)NC1c1ccc(Cl)cc1 (stereo unspecified),i,nt,nt,nt,nt,nt
Fc1ccc(Nc2ncnc3sc4c(c23)CCC4)cc1,?,i,3.2µM,i,i,i
